NPSR antagonist = blocks cAMP signaling of the human neuropeptide S receptor. 220,000 tested, 1% active. Potency, µM (doses to about 38.3 µM), usual class: inhibitors. CHO-NPSR cells, cAMP TR-FRET, antagonist mode. Q6W5P4; also: nearly all actives have a fitted effect of over 50% in size
Tau fluor cs = counter-screen for tau fibril formation inhibitors | tau K18 P301L Alexa594 fluorescence, heparin fibrillization | Potency, µM (titrated, usually from 57.7 µM) | 280,000 tested, 0.93% active | AID 1463; also: nearly all actives have a fitted effect of over 55% in size
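Human K18 P301L tau (15 uM unlabeled plus 0.24 uM Alexa 594-labeled, final) in 100 mM sodium acetate pH 7 was mixed with compound and 20 uM heparin and incubated 6 hr at 37 C.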
HPGD inh = HPGD (human) dehydrogenase inhibition; P15428; Potency, µM, hits mostly inhibitors; purified HPGD, NADH fluorescence kinetic, PGE2 substrate; 150,000 tested, 4.3% active; active = well fitted inhibition curve with a large enough effect, not every such curve was filed as active; inconclusive = small, poorly fitted or top-dose-only effect, or another doubt; inactive = no such curve, though single readings can be large or run the other way
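NADH formation kinetics: reaction with 30 uM PGE2 and 1 mM NAD+ (final), 20 nM enzyme, Tris-HCl pH 8 with Tween 20, after 15 min compound preincubation at room temperature. Fluorescence change, last versus first of five reads.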
Tau fibril FP = inhibitors of human tau fibril formation; AID 1468; 280,000 tested, 0.39% active; K18 P301L tau heparin fibrillization, Alexa594 FP, 6 h; P10636; Potency, µM (top dose mostly 57.7 µM), most hits filed as inhibitors; also: nearly all actives have a fitted effect of over 55% in size
Target sequence (P10636 561-689 P618L limits assumed): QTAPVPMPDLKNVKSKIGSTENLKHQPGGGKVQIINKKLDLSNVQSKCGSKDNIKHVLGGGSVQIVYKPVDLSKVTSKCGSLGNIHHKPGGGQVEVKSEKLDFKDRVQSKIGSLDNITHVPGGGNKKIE
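Human K18 P301L fragment (15 uM unlabeled plus 0.24 uM Alexa 594-labeled) in 100 mM sodium acetate pH 7 with compound, aggregation induced by 20 uM heparin for 6 hr at 37 C. ThT (30 uM) added for 1 hr, then Alexa 594 FP read.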
ALDH1A1 inh = ALDH1A1 (human) enzyme inhibition. Purified ALDH1A1, NADH fluorescence, propionaldehyde substrate. Potency, µM (highest dose often 75.3 µM), most hits filed as inhibitors. 220,000 tested, 7.3% active. AID 1030; active = well fitted inhibition curve with a large enough effect, not every such curve was filed as active; inconclusive = small, poorly fitted or top-dose-only effect, or another doubt; inactive = no such curve, though single readings can be large or run the other way
Target sequence (P00352 whole entry, looked up): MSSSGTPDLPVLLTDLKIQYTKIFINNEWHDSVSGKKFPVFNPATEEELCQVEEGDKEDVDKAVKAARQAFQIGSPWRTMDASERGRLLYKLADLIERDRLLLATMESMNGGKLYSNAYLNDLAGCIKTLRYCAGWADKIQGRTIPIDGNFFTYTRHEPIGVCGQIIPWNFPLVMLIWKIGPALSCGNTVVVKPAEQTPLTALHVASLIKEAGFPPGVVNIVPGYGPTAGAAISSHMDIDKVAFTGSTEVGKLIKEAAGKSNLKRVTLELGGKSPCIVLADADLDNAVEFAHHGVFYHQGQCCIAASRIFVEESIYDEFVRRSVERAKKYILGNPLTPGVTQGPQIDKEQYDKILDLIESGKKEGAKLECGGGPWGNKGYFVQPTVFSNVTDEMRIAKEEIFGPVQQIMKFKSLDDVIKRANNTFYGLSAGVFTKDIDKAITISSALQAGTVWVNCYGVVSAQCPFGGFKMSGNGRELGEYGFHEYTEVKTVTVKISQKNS
Tau ThT inhib = blocks human tau fibril formation measured by thioflavin T; P10636; recombinant tau K18 P301L (four-repeat tau fragment), heparin-induced fibrillization, ThT fluorescence; Potency, µM (highest dose often 57.4 µM), hits mostly inhibitors; 270,000 tested, 2.1% active; also: nearly all actives have a fitted effect of over 55% in size
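Aggregation was driven by heparin (20 uM final) acting on recombinant tau […] bearing P301L in 100 mM sodium acetate pH 7; fibrils were detected with Thioflavin T.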
Hits are given with their value; n = inactive; u = inconclusive; x = no result given; [ ] = remark or other dose. Rows were chosen to be rich in hits. Some 9.5% of all compounds tested hit in one or more screens of this group. Unless noted, calls follow the shape of the dose curve; as a rule, active = well fitted curve in the direction sought with a large enough effect; inconclusive = small, poorly fitted or top-dose-only effect, or another doubt; inactive = no such curve, though single readings can be large; an effect the other way counts as inactive or inconclusive.

SMILES	NPSR antagonist	Tau fluor cs	HPGD inh	Tau fibril FP	ALDH1A1 inh	Tau ThT inhib
Cc1cccc(OCc2nc(CC(=O)Nc3ccc(Cl)cc3)cs2)c1	x	n	x	u	x	n
CCc1nnc(NS(=O)(=O)c2ccc(NC(=S)NC(=O)c3ccc(OC)cc3)cc2)s1	u	n	u	u	18µM	n
O=C(CCCCCn1c(=S)[nH]c2ccc(N3CCOCC3)cc2c1=O)NCc1ccc2c(c1)OCO2	n	n	x	n	n	n
CCn1c2ccccc2c2cc(/C=N/n3cnnc3)ccc21	n	n	u	n	u	u
Cc1cc(N2CCN(C)CC2)nc2ccc(NC(=O)c3ccc(C(C)(C)C)cc3)cc12	x	u	x	n	x	u
Cc1ccc(NC(=O)c2cc(N3C(=O)C4CC=CCC4C3=O)ccc2N2CCOCC2)cc1Cl (stereo not given)	u	n	n	n	28µM	n
CCOc1ccc(-c2nc(-c3ccccc3)c(-c3ccccc3)[nH]2)cc1OCC	x	u	x	u	x	n
Cc1ccccc1OCC(=O)Nc1ccc2c(c1)C(=O)c1ccccc1C2=O	u	u	n	u	18µM	n
CCOC(=O)c1c(NC(=O)CSc2nnc(-c3cccnc3)o2)sc(C(C)=O)c1C	n	n	u	n	n	n
Cc1ccc(C2CC(=O)N3CN(c4ccc(Br)cc4)CSC3=C2C#N)o1 (stereo not given)	n	n	u	u	u	u
Cc1cccc(C)c1NC(=S)NC1CCCCC1	n	n	x	n	n	n
Cn1cc(C(=O)NCc2ccccc2)c(=O)c2cc(S(=O)(=O)N3CCCCCC3)ccc21	x	n	x	n	x	n
Cc1ccc(-c2nc(N)sc2CC(=O)OCC(=O)NCCC(C)C)cc1	n	n	n	n	n	n
CC1CN(C(=O)C(C)Sc2nc3ccccc3s2)CC(C)O1 (stereo not given)	n	n	28µM	n	u	n
O=C(N/N=C\c1ccc([N+](=O)[O-])o1)c1cncc(Br)c1	n	n	x	n	x	x
O=C(NNS(=O)(=O)c1ccc(C(=O)NC2CCCC2)cc1)c1ccncc1	n	n	x	n	2.8µM	n
NC(=O)c1c(N)sc2c1CCCCC2	n	n	u	u	14.1µM	u
COc1cc(/C=N/O)cc(Cl)c1OC	n	n	n	n	n	n
COc1cc(OC)c(NC(=O)Cn2c(=O)c(C(F)(F)F)nc3ccccc32)cc1Cl	x	n	x	n	x	n
CCOc1ccc2nc(NC(=S)N(C)C)sc2c1	u	u	14µM	n	25µM	u
CC1CCOC(c2coc3ccccc3c2=O)O1 (stereo not given)	n	n	n	n	20µM	n
CSc1nc(/C=C2\C=Nc3ccccc32)c(O)n1C	n	u	35µM	n	n	11µM
O=C(Oc1c(CN2CCOCC2)cc(Cl)c2cccnc12)c1ccccc1	n	n	x	u	n	u
CCOC(=O)CN1C(=O)C(O)(CC(=O)c2ccc3c(c2)CCCC3)c2ccccc21 (stereo not given)	n	n	n	n	10µM	u
COc1ccc(NCc2ccc([N+](=O)[O-])s2)c(OC)c1	n	u	n	u	25µM	u
SMILES	NPSR antagonist	Tau fluor cs	HPGD inh	Tau fibril FP	ALDH1A1 inh	Tau ThT inhib
Cc1[nH]c2ccccc2c1/C=N\NC(=O)CNc1ccc2c(c1)OCO2	n	u	n	n	n	16µM
NC(=O)/C=C/C(=O)Nc1ccc(Cl)cc1	n	n	x	n	2.24µM	u
O=[N+]([O-])c1ccc(N2CCN(C(=S)Nc3cccc(F)c3)CC2)cc1	n	u	x	n	14µM	16µM
CCOC(=O)CNS(=O)(=O)c1cc(-c2n[nH]c(=O)c3ccccc23)ccc1C	u	n	3.5µM	n	14µM	n
COc1ccc(-c2cc(C(F)(F)F)n3nc(C(=O)N4CCCCC4)cc3n2)cc1	n	n	u	n	u	n
COC(=O)NC(c1ccc2c(c1)OCO2)C(C(=O)OC)C(=O)OC (stereo not given)	x	n	n	n	n	n
Nc1ccc(C23CC4CC(CC(CO)(C4)C2)C3)cc1	n	n	n	n	11µM	n
CCOc1ccccc1OCC(=O)NCc1ccco1	n	n	n	u	u	u
CN(C)CCN(C(=O)c1ccc(Br)s1)c1nc2cc3c(cc2s1)OCCO3	n	n	x	n	n	n
N#CC1=C2SCN(c3ccccc3)CN2C(=O)CC1c1c(Cl)cccc1Cl (stereo not given)	n	n	7.9µM	25µM	3.2µM	32µM
C=CCN(c1ccc(C(=O)N2CCCC2)cc1)S(C)(=O)=O	n	n	20µM	n	n	n
CC(C)(C)C1=CC(=O)C(=O)C(C(C)(C)C)=C1	u	n	4µM	u	2.8µM	u
COc1ccc2c(c1)-c1nc(N)sc1CC2	n	u	x	u	u	32µM
COc1cccc(/C=N/N2C(=O)NC3(CCCCC3)C2=O)c1O	n	n	n	n	u	n
CCN1/C(=C/c2ccc3ccccc3[n+]2CC)C=Cc2ccccc21	7.9µM	n	n	n	u	3.2µM
Cc1ccc(/C=C/C(=O)Nc2cc(=O)n(C)c(=O)n2C)o1	n	n	n	u	22µM	u
COC(OC)[C@@H](C)[C@H](OC)[C@@H](C)[C@H](OC)c1ccccc1	x	n[11.6 µM]	x	n[11.6 µM]	n[13.5 µM]	n[11.5 µM]
NC(=O)c1ccccc1NC(=S)NC(=O)CCc1ccccc1	n	n	28µM	n	13µM	u
COc1ccc(S(=O)(=O)N2CCCCC2)cc1	n	n	n	n	n	n
Cc1cccc2c(SCC(=O)NCC3CCCO3)nc(-c3ccc(F)cc3)nc12 (stereo not given)	n	n	n	n	n	n
Cc1ccc(S(=O)(=O)NCc2ccncc2)c(C)c1C	n	n[2.34 µM]	x	n	32µM	n
CC(NC(=S)Nc1ccccc1Cl)C(c1ccccc1)N1CCOCC1 (stereo not given)	n	n	n	n	28.2µM	n
CCOC(=O)C1=C(C)OC2(O)c3ccccc3C(=O)C12O (stereo not given)	n	n	x	1.41µM	x	2µM
O=C(c1ccc2c(c1)N(Cc1ccc(Cl)cc1)C(=O)c1ccccc1S2(=O)=O)N1CCN(c2ccccn2)CC1	x	n	x	n	x	n
